The panel holds about 83,000 compounds, 20% with a hit somewhere; the sample as a whole holds those more often.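 Assay: single dose, 48 h. Readout: percent growth (0 = no net growth; negative = cell death). Active: <10.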 Values without a mark were called inactive. Active and inactive are the calls of the source.
tested on: 786-0 renal; experiment: NCI-60 one-dose screen, 48 h (100 = growth as untreated, 0 = no growth, -100 = all killed); conditions: 10 µM unless noted

| SMILES | growth |
| --- | --- |
| Cc1nn(-c2ccccc2)c(Cl)c1/C=C/C(=O)c1ccc(F)cc1 | 12.6% |
| COc1cc2oc(-c3cccc(C(=O)Nc4ccc(Br)cc4)c3)cc(=O)c2c(OC)c1OC | 67.4% |
| CC1=C(C(=O)/C=C/c2c[nH]c3ccccc23)C(c2ccccc2)NC(=S)N1 (configuration not stated) | 102% |
| CCCCCN1C=C/C(=C\C(=O)N(C)c2ccc(Oc3ccccc3)cc2)c2ccccc21 | 89.7% |
| Cn1cc(-c2nc(-c3c[nH]c4c(Cl)nccc34)cs2)c2cc(Br)ccc21 | 84.6% |
| COc1ccc(/C=C2\Oc3cc(OCCCN4CCCCC4)ccc3C2=O)cc1OC | 88.7% |
| Cc1cc2nc3c4cc(C=O)ccc4n(CCN(C)C)c3nc2cc1C | 27.5% |
| S=c1cc(S)c2cc(Br)ccc2[nH]1 | 104% |
| O=C(/C(=C\c1ccc([N+](=O)[O-])cc1)S(=O)Cc1ccc(Cl)cc1)c1ccc(Cl)cc1 (configuration not stated) | 32.1% |
| COc1cc(CC(=O)c2ccc(O)c(OC)c2)ccc1O | 104% |
| O=C(NCCc1ccccc1)Nc1ccc2cc3ccc(NC(=O)NCCc4ccccc4)cc3nc2c1 | 38.4% |
| C=C(C)[C@@H]1CC[C@]2(C(=O)N3CCN(C)CC3)CC[C@]3(C)[C@H](CC[C@@H]4[C@@]5(C)C/C(=C/c6cccnc6)C(=O)C(C)(C)[C@@H]5CC[C@]43C)[C@@H]12 | 75.7% |
| COc1cc2nc(-c3ccc(Cl)cc3)cc(OCCCN3CCC(O)CC3)c2cc1OC | 75.2% |
| O=S(=O)(NCCNc1nccc(-c2c(-c3cccc(O)c3)nc3occn23)n1)c1ccccc1 | 93.3% |
| NC(=NCCCOc1ccc(F)cc1)Nc1ccc(Cl)cc1 | 71.4% |
| C#Cc1cccc(NC(=O)c2cccc(NC(=O)CCl)c2)c1 | -71.8% [8.25 µM] (active) |
| CCN1Cc2nc3sc(C)c(C)c3c(=O)n2C=C1C | 16.8% |
| O=C1Nc2cc(-c3cccc([N+](=O)[O-])c3)ccc2/C1=C/c1ccc[nH]1 | 107% |
| C[C@H]1[C@H](C)CC[C@]2(C(=O)NCC#CCN3CCN(C)CC3)CC[C@]3(C)C(=CC[C@@H]4[C@@]5(C)Cc6c([nH]c7ccccc67)C(C)(C)[C@@H]5CC[C@]43C)[C@H]12 | 66.9% |

| SMILES | growth |
| --- | --- |
| COc1cc(/C=C/c2cc(O)c(C(C)=O)c(O)c2)cc2c1O[C@]1(C)CC[C@@H](O)C(C)(C)[C@H]1C2 | 7.29% (active) |
| N#CC1=C(N)Oc2c(cnn2-c2ccc([N+](=O)[O-])cc2[N+](=O)[O-])C1c1ccccc1 (configuration not stated) | 114% |
| COc1ccc(C(=O)c2cc(C)c(OC)c(C)c2)c(OC)c1N(C(=O)CCl)C(=O)CCl | 13.2% |
| CCC(=O)Oc1ccc(/C(=C(\C)c2ccccc2)c2ccc(OCCN3CCCCC3)cc2)cc1 | 67.3% |
| Cc1ccc(NC(=O)c2cc(-c3nc4ccccc4s3)c(=O)n(NS(=O)(=O)c3ccc(Cl)cc3)c2N)cc1 | 101% |
| O=C1Nc2ccc(F)cc2/C1=C\c1c(-c2ccccc2)nc2ccccn12 | 75.4% |
| O=C1Nc2ccccc2/C1=C\c1c(-c2ccc(F)cc2)nc2ccccn12 | 82.1% |
| Oc1cccc(CCc2ccc(Oc3cc(CCc4cccc(O)c4)cc(O)c3O)cc2)c1 | 92.8% |
| CCCCCCCC(=O)OCC/C=C/C1OC1C1OC(=O)/C=C\C=C\C(=O)N(C(C)=O)C(=O)/C=C(/C)CCC2OC2C1OC(=O)NC(C)=O (configuration not stated) | 21.3% |
| Cc1ccc(NS(=O)(=O)c2ccc(-c3cnc(C4CC4)o3)cc2)cc1C(F)(F)F | 85.5% |
| CNC(=O)c1cncc(Cn2nc(C)c(NC(=O)c3ccc(COc4ccc(C(F)(F)F)cc4C)cc3)c2C)c1 | 68.8% |
| Cc1cc(C)c(S(=O)(=O)Oc2ccccc2[N+](=O)[O-])c(C)c1 | 33% |
| C=C1C(=O)O[C@H]2[C@H]1CC/C(CNC(=O)C(C)c1ccc(CC(C)C)cc1)=C\CC[C@@]1(C)O[C@@H]21 (some centres not stated) | -86% (active) |
| NC(=S)N1N=C(c2ccccc2)CC1c1cn(-c2ccccc2)nc1-c1ccc(OCc2ccccc2)cc1 (configuration not stated) | 98.4% |
| CN1CCN(C(=O)[C@]23CCC(C)(C)C[C@H]2C2=CC[C@@H]4[C@@]5(C)C/C(=C/c6cccnc6)C(=O)C(C)(C)[C@@H]5CC[C@@]4(C)[C@]2(C)CC3)CC1 | 73.7% |
| O=C1Nc2cc(-c3cccc(O)c3)ccc2/C1=C/c1ccc[nH]1 | 15% |
| COc1ccc(/C=C/c2nc(Nc3ccc(S(=O)(=O)NC(C)=O)cc3)c3ccccc3n2)cc1 | 83.6% |
| CCNC(=O)Oc1ccc(/C(=C(\C)c2ccccc2)c2ccc(OCCN3CCCCC3)cc2)cc1 | 16.4% |

— PubChem BioAssay (NCI)
